This note sets out measurements from PubChem BioAssay AID1259313 (Sanford-Burnham Center for Chemical Genomics, 2017).

Molecules are shown by their SMILES. The whole screen tested about 340,000 compounds, of which about 8,500 (2.5%) were called active. The entries come from a sample that favours actives as a whole. Values without a mark were called inactive.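 The calls were made as follows: active = melting temperature shift of at least 10% of the positive control shift, at one fixed dose; inactive = the rest.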

For this test, the system named is Glutamate receptor ionotropic, NMDA 3A (GRIN3A) ligand-binding domain. The test can be described thus: NR3A LBD thermal stabilization by compounds – biophysical, differential scanning fluorimetry, uHTS, primary screen (AID 1259313). The conditions noted are these: at 25 µM, active compounds read high. In general terms: In DSF a fluorescence change marks the thermal transition of the protein.
As for `COc1cccc(N2C(=O)NC(=O)/C(=C\c3ccc([N+](=O)[O-])s3)C2=O)c1`, the Tm shift relative to glycine control was -7.7%.
Turning to `CCN1C(=O)C(=Cc2c(C)n(CC(=O)NCC3CCCO3)c3ccccc23)C(=O)N(CC)C1=S` (stereo not given), the Tm shift relative to glycine control was 0.27%.
With `O=C(Nc1cccc2ccccc12)N1CCC2(CC1)OCCO2`, the Tm shift relative to glycine control was 0%.
Consider `CCN1C(=O)NC(=O)C2(CCCC2)C1=O`, for which the Tm shift relative to glycine control is 1.88%.
On to `COc1ccc(N2C(=O)/C(=C/c3ccco3)C(=O)NC2=S)cc1`, for which the Tm shift relative to glycine control was 10.6% (active).
`CC1=C(C(=O)Nc2ccccc2)S(=O)(=O)CCO1`: the Tm shift relative to glycine control was 0.53%.
For `CN1CCN(C(=S)SCC(=O)Nc2ccc(Cl)cc2C(=O)c2ccccc2)CC1` the value was 3.94%; for `Cc1cc(N2C(=O)C3CCCN3C2c2ccc(Cl)c(Cl)c2)no1` (stereo not given), 0.27%; for `O=C(COC(=O)c1ccccc1)Nc1ccc(Cl)cc1C(=O)c1ccccc1`, 12.2% (active).
As to `CC[N+]1(C)CCCC(OC(=O)C(O)(c2ccccc2)c2ccccc2)C1` (stereo not given), the Tm shift relative to glycine control was 1.89%.
As for `CCCCCCCCCCCCn1ccc(=N)cc1`, the Tm shift relative to glycine control is 20.8% (active).
`O=C(CCNS(=O)(=O)c1ccccc1)Nc1ccc(Cl)cc1C(=O)c1ccccc1`: the Tm shift relative to glycine control was -5.82%.
For `O=C1NC(=O)N(Cc2ccco2)C(=O)/C1=C\c1ccc(-c2ccc(F)cc2)o1`, the Tm shift relative to glycine control is 0.53%.
For `CCNc1nc2[nH]c(=O)c3c(c2s1)OC(N)=C(C#N)C3c1cccs1` (stereo not given) the value was 1.75%.
On to `COCCNC(=O)CN1C2CCC1CC(O)(c1cccnc1)C2` (stereo not given), for which the Tm shift relative to glycine control is 0.09%.
